OTUD3 block – inhibitors of human OTUD3 deubiquitinase. OTU domain-containing protein 3 (Homo sapiens), Q5T2D3. purified OTUD3, Ub-rhodamine fluorescence, 2 h. inhibition, % at 25 µM. 47,000 tested, 0.7% active
USP30 block – inhibitors of human USP30 deubiquitinase | inhibition, % at 25 µM | purified USP30, Ub-rhodamine cleavage fluorescence | 47,000 tested, 5.3% active | AID 1645860, 2021 | Ubiquitin carboxyl-terminal hydrolase 30 (Homo sapiens), Q70CQ3
USP28 inh – inhibitors of human USP28 deubiquitinase; Ubiquitin carboxyl-terminal hydrolase 28 (Homo sapiens), Q96RU2; purified USP28, Ub-rhodamine cleavage fluorescence, 30 min; inhibition, % at 25 µM; 47,000 tested, 3% active
USP17 block – inhibitors of human USP17 deubiquitinase | purified USP17, Ub-rhodamine cleavage fluorescence, 3 h | inhibition, % at 50 µM | 47,000 tested, 6.5% active
The depositor's hits bear a star. An excerpt weighted towards active compounds, which were near 11% of everything screened. Cut-off read from the data, not from the text of the source: active = inhibition above about 30%; inactive = the rest.

Screening COc1cc2[nH]c(=O)n(CCCC(=O)N3CCC(C(N)=O)(N4CCCCC4)CC3)c(=O)c2cc1OC returned OTUD3 block 15, USP30 block 13, USP28 inh 3 and USP17 block -1.
For O=C(Cn1cncc(-c2nc(-c3ccccc3)cs2)c1=O)NC1CCCC1 the results were OTUD3 block 30, USP30 block 49*, USP28 inh 36* and USP17 block 67*.
O=C(NCCCN1CCN(c2ccccc2F)CC1)C1CCN(S(=O)(=O)c2cccc3cccnc23)CC1 was read as OTUD3 block -9, USP30 block 3, USP28 inh 4 and USP17 block -10.
For Cc1ccccc1Cn1c(CCNC(=O)c2ccco2)nc2ccccc21 the results were OTUD3 block -7, USP30 block -10, USP28 inh -12 and USP17 block -16.
For Cc1cc(-c2cnc(C)nc2C2CCCN(C(=O)Cc3ccc(F)cc3)C2)on1 (configuration not stated) the results were OTUD3 block 9, USP30 block 24, USP28 inh 5 and USP17 block 11.
For CC(C)CC[C@H]1O[C@@H](CC(=O)O)Cc2cc3c(c(O)c21)C(=O)c1sc(=O)n(C)c1C3=O the results were OTUD3 block 70*, USP30 block 16, USP28 inh 77* and USP17 block 78*.
`Cc1cc(C(=O)Nc2cnc(N3CCCCC3)nc2)no1` gave OTUD3 block 13, USP30 block 6, USP28 inh 28 and USP17 block 19.
Cc1nc(-c2noc3ccc(C(=O)NC4CCCC4)cc23)co1 was read as OTUD3 block 14, USP30 block 33*, USP28 inh 17 and USP17 block 32*.
`Cc1cccc(N2C(=O)/C(=C\c3ccc4c(c3)OCO4)c3ccccc3C2=O)c1` gave OTUD3 block -7, USP30 block -14, USP28 inh 8 and USP17 block 42*.
For Cc1cccc(NC(=O)CC2C(=O)N(C3CCCC3)c3nc4ccccc4n32)c1 (configuration not stated) the results were OTUD3 block 6, USP30 block 13, USP28 inh 7 and USP17 block -5.
Screening CCOc1cc2c(cc1OCC)C(c1ccc(Cl)cc1)N(c1ccc(C(=O)O)cc1)C(=O)C2 (configuration not stated) returned OTUD3 block 16, USP30 block 31*, USP28 inh 18 and USP17 block 28.
`COc1ccc(Nc2nc(NCCCO)nc3c2cnn3C)cc1` gave OTUD3 block 1, USP30 block -48, USP28 inh -8 and USP17 block -12.
For Cc1nnc(NC(=O)/C=C/c2ccc(S(=O)(=O)N3CCCCCC3)cc2)s1 the results were OTUD3 block -23, USP30 block -85, USP28 inh -30 and USP17 block 26.
O=C(CSc1nc2ccccc2[nH]1)c1c[nH]c2ccccc12 was read as OTUD3 block 0, USP30 block 33*, USP28 inh -2 and USP17 block 20.
Screening CCc1nccn1Cc1noc(-c2ccc(C)c(C)c2)n1 returned OTUD3 block -3, USP30 block -3, USP28 inh 39* and USP17 block 0.
For CCn1c(=O)n(CC(=O)c2ccc(F)cc2F)c2c(C(N)=O)nc(-c3ccco3)nc21 the results were OTUD3 block 10, USP30 block -84, USP28 inh 0 and USP17 block 26.
Cc1ccc(C(=O)NCc2ccc3c(c2)OCO3)cc1S(=O)(=O)N1CCCC1 was read as OTUD3 block -15, USP30 block -2, USP28 inh 0 and USP17 block -18.
O=C1NC(c2ccccc2)(c2ccccc2)C(=O)N1Cc1ncc(-c2ccc(F)cc2)o1 was read as OTUD3 block 3, USP30 block -17, USP28 inh 8 and USP17 block 1.
For Cn1cc2c(n1)c(=O)n(Cc1ccc(F)cc1)c(=O)n2CC(=O)NCc1ccco1 the results were OTUD3 block -4, USP30 block -65, USP28 inh -15 and USP17 block -38.
`Cc1nocc1C(=O)N1CCC2(CC1)CN(c1ncccn1)c1ccccc12` gave OTUD3 block -11, USP30 block -17, USP28 inh -6 and USP17 block -51.
`CC1Oc2ccccc2C(=O)N(Cc2ccccc2)C1=O` (configuration not stated) gave OTUD3 block 22, USP30 block 32*, USP28 inh 33* and USP17 block 20.
COc1ccc(C)cc1NC(=O)COc1ccc2c(c1)OCO2 was read as OTUD3 block -3, USP30 block -1, USP28 inh -5 and USP17 block 52*.
Screening Cc1cc2oc(=O)cc(COC(=O)c3ccc4[nH]c(C)c(C)c4c3)c2cc1Cl returned OTUD3 block -7, USP30 block -98, USP28 inh -2 and USP17 block 46*.

Screening data from PubChem BioAssay.
